Test systems include ACVR2B; ACVRL1; ADCK4; AKT1; AKT2; AKT3; ALK; ANKK1; AURKA; AURKB; AURKC; AXL; BLK.
Holding throughout (details): concentration: 1 μM, replicates: in singlicate; n = 1
Another assay relates to T1, ADCK3.
T1 construct: gene CABC1

A further assay has as its system T2, AMPK-alpha1.
T2 construct: gene PRKAA1

The next assay deals with T3, AMPK-alpha2.
T3 construct: gene PRKAA2

Another assay deals with T4, ARK5.
T4 construct: gene NUAK1

Another assay has as its system T5, ASK1.
T5 construct: gene MAP3K5

The next assay concerns T6, ASK2.
T6 construct: gene MAP3K6

In the next assay the test system is T7, BIKE.
T7 construct: gene BMP2K

SMILES strings stand for the structures.
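Also: KINOMEscan kinase panel screen.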

In the case of `Cn1ccc2ncnc(Oc3cccc(C(=O)Nc4ccccc4)c3)c21`, the “%Inh” value in the assay with ACVR2B turned out to be 1%; in the assay on ACVRL1 it was 0%; in the assay on ADCK3, 6%; in the assay on ADCK4, 17%; in the assay with AKT1, 0%; in the assay with AKT2, 0%. Further, the “%Inh” value in the assay on AKT3 is 10%; in the assay with ALK, 0%; with AMPK-alpha1, 0%; in the assay on AMPK-alpha2 it was 0%; in the assay on ANKK1 it was 28%; with ARK5, 14%. Besides, the “%Inh” value in the assay with ASK1 is given as 0%; with ASK2, 0%; with AURKA it was 21%; in the assay with AURKB it was 0%; in the assay on AURKC, 26%; in the assay on AXL it was 3%. Also, the “%Inh” value turned out to be 14% in the assay with BIKE and 1% in the assay on BLK.

Turning to `CCn1c(-c2cccnc2O)nc2cnccc21` [SB-736715], the “%Inh” value is 0% with ACVR2B; 0% in the assay with ACVRL1; 0% in the assay on ADCK3; 88% with ADCK4; 2% with AKT1; 0% with AKT2. In addition, the “%Inh” value with AKT3, in the assay with ALK, with AMPK-alpha1, in the assay with AMPK-alpha2, in the assay with ANKK1 and in the assay on ARK5 was 0% each time. Further, the “%Inh” value is 0% in the assay with ASK1; 0% in the assay with ASK2; 8% with AURKA; 0% in the assay with AURKB; 0% with AURKC; 38% in the assay on AXL. Further, the “%Inh” value in the assay with BIKE and in the assay on BLK was 0% each time.

`Cl.c1ccc(-c2n[nH]cc2-c2ccnc(-c3ccc(CN4CCOCC4)cc3)c2)nc1` [GW776245]: the “%Inh” value in the assay on ACVR2B amounted to 9%; in the assay on ACVRL1, 0%; with ADCK3 it was 34%; in the assay on ADCK4 it was 0%; in the assay on AKT1, 17%; in the assay on AKT2, 0%. Moreover, the “%Inh” value with AKT3 was determined as 0%; in the assay with ALK, 0%; in the assay with AMPK-alpha1, 0%; in the assay on AMPK-alpha2, 14%; in the assay on ANKK1 it was 0%; in the assay on ARK5, 0%. Besides, the “%Inh” value in the assay on ASK1 stood at 1%; with ASK2, 0%; with AURKA it was 0%; with AURKB, 6%; with AURKC, 8%; with AXL, 0%. Besides, the “%Inh” value with BIKE is reported as 20%; in the assay on BLK, 9%.

For `COc1ccc2nc(-c3cccc(C)n3)nc(Nc3ccncc3)c2c1` [GSK204919], the “%Inh” value was 0% with ACVR2B; 0% with ACVRL1; 25% with ADCK3; 3% in the assay with ADCK4; 0% in the assay with AKT1; 5% in the assay on AKT2. The “%Inh” value in the assay on AKT3 was found to be 0%; with ALK, 24%; in the assay on AMPK-alpha1 it was 0%; in the assay with AMPK-alpha2, 16%; in the assay with ANKK1, 0%; in the assay on ARK5, 6%. The “%Inh” value in the assay on ASK1 is on record as 8%; in the assay with ASK2, 0%; in the assay with AURKA it was 0%; in the assay on AURKB, 3%; with AURKC, 6%; in the assay on AXL, 2%. Further, the “%Inh” value is reported as 3% in the assay on BIKE and 31% in the assay on BLK.

On to `O=C(Nc1ccccc1)Nc1cccc(Oc2ccc3nccn3n2)c1`, for which the “%Inh” value was found to be 6% in the assay on ACVR2B; 0% with ACVRL1; 5% with ADCK3; 18% in the assay on ADCK4; 32% in the assay with AKT1; 0% in the assay on AKT2. Also, the “%Inh” value came out at 20% in the assay on AKT3; 17% in the assay on ALK; 11% in the assay on AMPK-alpha1; 0% with AMPK-alpha2; 0% with ANKK1; 0% with ARK5. The “%Inh” value in the assay on ASK1 is 0%; with ASK2 it was 0%; in the assay on AURKA, 0%; in the assay with AURKB, 8%; in the assay with AURKC, 26%; with AXL, 7%. In addition, the “%Inh” value in the assay on BIKE and in the assay with BLK was 0% in each case.

`Cc1cccc(-c2nc(-c3ccc(S(C)(=O)=O)cc3)sc2-c2ccnc(NCCc3ccccc3)c2)c1`: the “%Inh” value in the assay on ACVR2B is listed as 3%; in the assay on ACVRL1 it was 0%; with ADCK3, 0%; with ADCK4 it was 12%; in the assay with AKT1, 14%; in the assay on AKT2, 6%. The “%Inh” value is given as 12% in the assay on AKT3; 0% in the assay on ALK; 0% in the assay on AMPK-alpha1; 17% with AMPK-alpha2; 7% in the assay on ANKK1; 11% with ARK5. Besides, the “%Inh” value in the assay with ASK1 is 0%; with ASK2, 0%; in the assay with AURKA, 0%; in the assay on AURKB, 14%; in the assay with AURKC it was 0%; in the assay with AXL it was 0%. Moreover, the entries for the “%Inh” value in the assay on BIKE and with BLK were 9% and 16%, respectively.

Consider `O=C(Nc1n[nH]c2nc(-c3nccs3)c(Br)cc12)C1CCCC1` [SB-742609], for which the “%Inh” value turned out to be 11% in the assay on ACVR2B; 0% in the assay on ACVRL1; 0% with ADCK3; 14% in the assay on ADCK4; 0% with AKT1; 10% in the assay with AKT2. The “%Inh” value with AKT3 was 1%; in the assay on ALK, 26%; in the assay on AMPK-alpha1, 0%; in the assay with AMPK-alpha2 it was 18%; in the assay with ANKK1 it was 0%; in the assay on ARK5 it was 0%. Moreover, the “%Inh” value came out at 0% in the assay on ASK1; 13% in the assay on ASK2; 0% in the assay with AURKA; 13% with AURKB; 11% in the assay with AURKC; 0% with AXL. For the same molecule, the “%Inh” value with BIKE is given as 0%; in the assay on BLK it was 31%.

The values are drawn from publication PMC5540273 (PLoS ONE, 2017).
